According to PubChem BioAssay (NCI):
Compounds without any hit were thinned out: in the full panel of roughly 83,000, 20% have a hit.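 Growth was measured after 48 h exposure to one concentration of compound in 96-well plates. Values under 10 count as active.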 The source made the active and inactive calls.

Legend:
Test in all cases: NCI-60 one-dose screen, 48 h (100 = growth as untreated, 0 = no growth, -100 = all killed)
Conditions in all cases: 10 µM unless noted
NCI-H23 lung = system: NCI-H23 lung
NCI-H226 lung = system: NCI-H226 lung
NCI-H322M lung = system: NCI-H322M lung
HOP-62 NSCLC = system: HOP-62 NSCLC
NCI-H460 lung = system: NCI-H460 lung
HOP-92 NSCLC = system: HOP-92 NSCLC
NCI-H522 lung = system: NCI-H522 lung
A549/ATCC NSCLC = system: A549/ATCC NSCLC
786-0 renal = system: 786-0 renal
COLO 205 colon = system: COLO 205 colon

Measured: growth

O=C(Cc1nc2cc(Cl)c(Cl)cc2nc1CC(=O)c1ccccc1)c1ccccc1
inactive: NCI-H23 lung 77.3% | NCI-H226 lung 70.4% | NCI-H322M lung 80.9% | HOP-62 NSCLC 70.5% | NCI-H460 lung 73.4% | HOP-92 NSCLC 67.3% | NCI-H522 lung 58.2% | A549/ATCC NSCLC 74.4% | 786-0 renal 67.6% | COLO 205 colon 76.3%

CC1(C)CCCC2=C1C(=O)N(SC(Cl)(Cl)Cl)C2=O
active: NCI-H522 lung -73.2%
inactive: NCI-H23 lung 101% | NCI-H226 lung 93.6% | NCI-H322M lung 101% | HOP-62 NSCLC 98.2% | NCI-H460 lung 109% | HOP-92 NSCLC 89.5% | A549/ATCC NSCLC 92.6% | 786-0 renal 95% | COLO 205 colon 69.8%

N=C1C=C(N)C(=O)c2ccccc21
active: NCI-H23 lung -82.3% | NCI-H226 lung -63% | NCI-H322M lung -88.4% | HOP-62 NSCLC -94.3% | NCI-H460 lung -67.8% | HOP-92 NSCLC -38.8% | NCI-H522 lung -67% | A549/ATCC NSCLC -71.7% | 786-0 renal -99.6% | COLO 205 colon -93.7%

COc1cc(OC)c(/C=C/c2c3ccccc3cc[n+]2C)c(OC)c1
inactive: NCI-H23 lung 17.3% | NCI-H226 lung 33.3% | NCI-H322M lung 32.9% | HOP-62 NSCLC 35.3% | NCI-H460 lung 10.8% | HOP-92 NSCLC 36.6% | A549/ATCC NSCLC 14.7% | 786-0 renal 62.8%
active: NCI-H522 lung -19.3% | COLO 205 colon -35.3%

CC1=CC(=O)C=CC1(C)C(Cl)(Cl)Cl (stereo not given)
inactive: NCI-H23 lung 100% | NCI-H226 lung 95.2% | NCI-H322M lung 102% | HOP-62 NSCLC 84.7% | NCI-H460 lung 104% | HOP-92 NSCLC 106% | NCI-H522 lung 82.2% | A549/ATCC NSCLC 68.4% | 786-0 renal 101% | COLO 205 colon 89.7%

CCCOS(=O)(=O)c1ccccc1
inactive: NCI-H23 lung 101% | NCI-H226 lung 103% | NCI-H322M lung 102% | HOP-62 NSCLC 84.6% | NCI-H460 lung 106% | HOP-92 NSCLC 76.1% | NCI-H522 lung 104% | A549/ATCC NSCLC 111% | 786-0 renal 121% | COLO 205 colon 108%

Cc1cc(N/N=C/c2ccccn2)nc2ccccc12
inactive: NCI-H23 lung 14% | COLO 205 colon 20.5%
active: NCI-H226 lung -1.94% | NCI-H322M lung 7.17% | HOP-62 NSCLC 0.2% | NCI-H460 lung 3.05% | HOP-92 NSCLC -2.87% | NCI-H522 lung -25.6% | A549/ATCC NSCLC 1.82% | 786-0 renal 8.98%

Oc1c(Cl)cc(Cl)cc1C=NCC1CCC(CN=Cc2cc(Cl)cc(Cl)c2O)CC1 (stereo not given)
inactive: NCI-H23 lung 102% | NCI-H226 lung 97% | NCI-H322M lung 75.5% | HOP-62 NSCLC 95.1% | NCI-H460 lung 108% | HOP-92 NSCLC 76.6% | NCI-H522 lung 91.6% | A549/ATCC NSCLC 106% | 786-0 renal 96.7% | COLO 205 colon 112%

OC(c1cc(C23CC4CC(CC(C4)C2)C3)nc2c(Cl)cc(Cl)cc12)C1CCCCN1 (stereo not given)
active: NCI-H23 lung -53.9% | NCI-H226 lung -69.4% | NCI-H322M lung -19.3% | HOP-62 NSCLC -88.6% | NCI-H460 lung -71.4% | HOP-92 NSCLC -80.7% | NCI-H522 lung -81% | A549/ATCC NSCLC -74.6% | 786-0 renal -55% | COLO 205 colon -87.2%

CCCCCCCCCCCCCCCCSC(=NCC)NCC
active: NCI-H460 lung -83.9% | HOP-92 NSCLC -21.3% | A549/ATCC NSCLC -19.9% | COLO 205 colon -98.7%
inactive: NCI-H23 lung 39.4% | NCI-H226 lung 85.7% | NCI-H322M lung 17.4% | HOP-62 NSCLC 25.9% | NCI-H522 lung 23.5% | 786-0 renal 11.1%

OC(c1cc(-c2ccc(Cl)cc2)nc2c(Cl)cccc12)C1CCCCN1 (stereo not given)
active: NCI-H23 lung -9.58% | NCI-H226 lung -44.1% | NCI-H322M lung -54.8% | HOP-62 NSCLC -92.2% | NCI-H460 lung -87.4% | HOP-92 NSCLC -29.4% | NCI-H522 lung -89.1% | A549/ATCC NSCLC -82.9% | 786-0 renal -75% | COLO 205 colon -91.1%

O=[N+]([O-])c1cc(-c2ccccc2)c(O)c([N+](=O)[O-])c1
active: HOP-92 NSCLC 3.74%
inactive: NCI-H23 lung 83.7% | NCI-H226 lung 82.5% | NCI-H322M lung 126% | HOP-62 NSCLC 92.5% | NCI-H460 lung 65.9% | A549/ATCC NSCLC 86.8% | COLO 205 colon 106%

C[C@@]1(CO)[C@H](O)CC[C@@]2(C)[C@H]1CC[C@H]1C[C@@H]3C[C@@]12CC[C@@]3(O)COC(=O)CN
inactive: NCI-H23 lung 21.5% | NCI-H226 lung 62% | NCI-H322M lung 78.1% | HOP-62 NSCLC 37.6% | NCI-H460 lung 12% | HOP-92 NSCLC 45.4% | NCI-H522 lung 49% | 786-0 renal 14.9% | COLO 205 colon 47%

O=C(/C=C/C(Cl)(Cl)Cl)Nc1ccc(Cl)cc1
active: NCI-H522 lung -51.6%
inactive: NCI-H23 lung 81.5% | NCI-H226 lung 106% | NCI-H322M lung 126% | HOP-62 NSCLC 125% | NCI-H460 lung 115% | HOP-92 NSCLC 82.1% | 786-0 renal 109% | COLO 205 colon 98.6%

COc1ccc2c(c1)c(CC(=O)O)c(C)n2C(=O)c1ccc(Cl)cc1
inactive: NCI-H23 lung 92.5% | NCI-H226 lung 94.8% | NCI-H322M lung 89.7% | HOP-62 NSCLC 100% | NCI-H460 lung 101% | HOP-92 NSCLC 82.8% | NCI-H522 lung 97.5% | 786-0 renal 77.4% | COLO 205 colon 128%
